Source: PubChem BioAssay
Most compounds without a hit are left out; they make up all but 2.4% or so of the library.
CHO-K1 Ca antag: counter-screen for M1 antagonists: effect in parental CHO-K1 cells; inhibition, % at 3 µM; 0.6% of 360,000 active; ATP-induced calcium, Fluo-8 fluorescence; AID 602250;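 active = inhibition above a per-plate cutoff, the plate's mean sample inhibition plus 3 SD, cut at about 24% in these data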
CHO-K1 Ca ag: counter-screen for M1 agonists: effect in parental CHO-K1 cells | AID 602248, 2012 | Fluo-8 calcium fluorescence; scaled to maximal ATP response, vehicle zero | activation, % at 3 µM | 0.48% of 360,000 active; in the data active = activation above about 15%;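 note: untransfected CHO-K1 host cells lacking M1 receptor as counterscreen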
M1 PAM: human M1 muscarinic receptor positive allosteric modulators, primary screen, CHO-K1 cells, Fluo-8 calcium fluorescence, 1536-well | Muscarinic acetylcholine receptor M1 (Homo sapiens), P11229 | CHO-K1 hM1, ACh EC20; 0% = ACh EC20, 100% = maximal ACh | activation, % at 3 µM | 0.088% of 360,000 active | AID 588819, 2011; in the data active = activation above about 19%, passing the limit was not always enough
Target sequence (P11229 whole entry, looked up): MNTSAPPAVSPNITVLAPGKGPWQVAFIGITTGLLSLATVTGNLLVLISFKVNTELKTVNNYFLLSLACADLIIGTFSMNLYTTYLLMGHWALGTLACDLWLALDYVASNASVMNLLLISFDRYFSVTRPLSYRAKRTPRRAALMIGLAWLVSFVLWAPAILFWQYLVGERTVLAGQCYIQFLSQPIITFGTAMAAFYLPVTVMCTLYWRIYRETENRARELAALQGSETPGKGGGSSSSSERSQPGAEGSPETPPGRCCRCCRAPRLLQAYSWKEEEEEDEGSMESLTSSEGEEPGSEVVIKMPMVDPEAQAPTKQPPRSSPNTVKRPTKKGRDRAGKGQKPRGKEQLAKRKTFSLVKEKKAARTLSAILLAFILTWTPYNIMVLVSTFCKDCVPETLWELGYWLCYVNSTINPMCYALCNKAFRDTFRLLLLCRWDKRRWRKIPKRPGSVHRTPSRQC
CHRM1 agonist: human M1 muscarinic receptor agonists, primary screen, Fluo-8 calcium fluorescence, CHO-K1 cells, HTS; Muscarinic acetylcholine receptor M1 (Homo sapiens), P11229; CHO-K1 hM1, agonist mode; 0% DMSO, 100% acetylcholine EC100; activation, % at 3 µM; 0.33% of 360,000 active; AID 588814, 2011;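 active = activation above the run's mean compound activation plus 3 SD, cut at about 16% in these data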;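 note: peak over basal fluorescence ratio within a 140 s kinetic read after compound addition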
M1 PAM parental: nonselective calcium activators in parental CHO-K1 cells, primary screen, counter-screen for M1 PAM project, cell-based, Fluo-8 calcium fluorescence, full deck, 1536-well; AID 602247, 2012; ATP EC20; 0% at ATP EC20, 100% at ATP max; activation, % at 3 µM; 0.02% of 360,000 active;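 active = activation above the run cutoff, the mean activation of all test compounds plus 3 SD, cut at about 40% in these data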;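 note: peak over basal fluorescence ratio in a 140 s read after ATP addition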
CHRM1 antagonist: human M1 muscarinic receptor antagonists, primary screen, CHO-K1 cells, Fluo-8 calcium fluorescence, 1536-well | CHO-K1 hM1, ACh EC80 antagonist | inhibition, % at 3 µM | 1.3% of 360,000 active;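 active = percent inhibition above its own plate's cutoff, namely the mean of that plate's compound wells plus 3 SD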;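 note: peak over basal fluorescence ratio during 140 s after agonist addition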
Of the large screens only hits and unclear results are named; the others gave an inactive call.

CCOc1cc(/C=C2\SC(=S)N(NS(=O)(=O)c3ccccc3)C2=O)ccc1O	none
C/C(=N\N1CCCCC1)c1ccccc1O	CHRM1 agonist 22
CCC(=O)c1ccc(OCC(=O)Nc2cccc(S(=O)(=O)N(C)c3ccccc3)c2)cc1	CHO-K1 Ca ag 17, CHRM1 antagonist 56
CS(=O)(=O)c1ccc(Cl)c(NC(=O)CCN2C(=O)NC3(CCCC3)C2=O)c1	none
CC(C)N(C)C(=O)c1ccc(OC2CCN(CCc3ccccc3)CC2)cc1	none
CN(C)c1ccc(/C=C/C(=O)c2ccc3c(c2)OCO3)cc1	CHO-K1 Ca ag 46, CHRM1 agonist 53, CHRM1 antagonist 41
COc1ccc(CN2CCN(C(=O)CCC(=O)Nc3nnc(C4CCCCC4)s3)CC2)cc1F	CHRM1 antagonist 34
O=C(Nc1cccc(-c2nnc(-c3ccco3)o2)c1)c1ccccc1	none
CC(O)c1c(-c2ccccc2)nn(C)c1Cl (centres undefined)	CHO-K1 Ca antag 28
CC1CCCC(NC(=O)c2cccc(S(=O)(=O)N3CCCCC3)c2)C1C (centres undefined)	none
CC1Cc2ccccc2N1C(=O)c1ccc(F)c(S(=O)(=O)N2CCOCC2)c1 (centres undefined)	none
Cc1ccccc1NC1=NCC(c2ccc([N+](=O)[O-])cc2)S1 (centres undefined)	CHO-K1 Ca ag 19
Cc1ccc(NC(=O)CN2C(=O)NC(C)(c3ccc(Cl)cc3)C2=O)cc1 (centres undefined)	CHRM1 agonist 18
CCN(CC)c1ccc(C2C(C(=O)OC(C)C)C(=O)CC(C)(O)C2C(=O)OC(C)C)cc1 (centres undefined)	CHRM1 antagonist 30
CN(C(=O)CSc1nc2ccccc2n1C)C1CCS(=O)(=O)C1 (centres undefined)	CHRM1 antagonist 29
CC(C)CN1C(=O)c2ccc(C(=O)Nc3ccncc3)cc2C1=O	CHO-K1 Ca ag 18
O=C(NCCc1ccccc1)c1nc(-c2cccs2)no1	CHO-K1 Ca antag 26
CCN(CC)S(=O)(=O)c1cccc(C(=O)N/N=C/c2ccc(O)c(O)c2O)c1	M1 PAM 26
Cc1cc(C(=O)COc2ccc(C#N)cc2)c(C)n1-c1ccc2c(c1)OCO2	CHO-K1 Ca antag 32
O=C(Cn1cc(C(=S)N2CCOCC2)c2ccccc21)N1CCOCC1	none
COC(CNC(=O)C(=O)Nc1cc2c3c(c1)CCN3C(=O)CC2)OC	none
COc1ccccc1CCC(=O)N1CCN(S(=O)(=O)c2cc(C(F)(F)F)ccc2Cl)CC1	none
COc1cc(OC)cc(C(=O)N2CCN(C3CCC(C)CC3)CC2)c1 (centres undefined)	CHRM1 antagonist 31
O=C1NC2(c3ccccc3)NC(=O)NC2(c2ccccc2)N1 (centres undefined)	none
CCN1CCN(CC(=O)Nc2ccc(S(=O)(=O)N3C(C)CCCC3C)cc2)CC1 (centres undefined)	CHRM1 antagonist 24.1
O=C(OCC(=O)N(C1CCCCC1)C1CCCCC1)c1ccc(Cl)nc1	M1 PAM 24
Cc1ccc(CNC(=O)c2cccnc2Sc2cccc(Cl)c2)cc1	CHRM1 agonist 22.4
COc1ccc(C(=O)NC(=S)Nc2ccc(CN3CCCCC3)cc2)cc1Cl	CHRM1 antagonist 29
CC(C)C[C@@H]1O[C@H](C(C)C)Cc2[nH][nH]c(=O)c21	none (no result: M1 PAM, CHRM1 agonist, CHRM1 antagonist)
CCOC(=O)N1CCN(C(=O)c2ccc(N(Cc3ccccc3Cl)S(C)(=O)=O)cc2)CC1	M1 PAM 32
CCOC(=O)N1CCN(C(=O)COC(=O)c2cc(C)ccc2C)CC1	none
O=C(Nc1ccc(Cl)c(Cl)c1)OCc1cccnc1	CHO-K1 Ca antag 26.8, CHRM1 antagonist 32.6
O=[N+]([O-])c1ccc2c(c1)C(N1CCN(CCO)CC1)Cc1ccc(F)cc1S2 (centres undefined)	none
COc1ccc(N=Cc2c(O)cc(C)oc2=O)cc1	CHO-K1 Ca ag 16
CC(=O)Nc1ccc(NC(=O)C(C)OC(=O)/C(C#N)=C/c2ccc(N(C)C)cc2)cc1 (centres undefined)	CHRM1 antagonist 28.0
CC(C)c1ccccc1NC(=O)COC(=O)c1c2c(nc3ccccc13)CCN(Cc1ccccc1)C2	CHRM1 antagonist 37
CCOC(=O)C1CCCN(C(=O)c2ccc(-c3ccccc3Cl)o2)C1 (centres undefined)	none
CCN1CCN(CCCNC(=O)C2CCN(c3nnc(-n4cccc4)s3)CC2)CC1	none
C1CCN(C2CCN(c3nc4nonc4nc3N3CCSCC3)CC2)C1	CHRM1 antagonist 27
CN(C)S(=O)(=O)c1ccc(C(=O)Nc2ccc3nc(N4CCOCC4)sc3c2)cc1	none
Cc1ccccc1CSc1nn2c(=O)c(C)nnc2s1	CHO-K1 Ca antag 24
CCCCCCNc1nc(-c2ccc(OC)cc2)c(CCC(=O)O)s1	none
COc1cccc(NC(=O)CCc2nc(-c3ccccc3F)no2)c1	none
COc1ccc(CN(C)C(=O)[C@H]2O[C@@H](n3ccc(N)nc3=O)[C@H](O)[C@@H]2O)cc1OC	none
COC(=O)c1cc2sccc2n1Cc1nc(-c2ccc(OC)cc2)oc1C	none
CN1CCN(c2ccc(Cl)cc2NS(=O)(=O)c2ccccc2Cl)CC1	CHRM1 antagonist 35.9
CC1CCCN(CCCOc2ccc(Cl)cc2Br)C1 (centres undefined)	none
CC1(C)Oc2ccc3ccc(=O)oc3c2/C(=C/Nc2cccc(O)c2)C1=O	CHO-K1 Ca antag 29
OCC1(Cc2ccc(F)cc2F)CCCN(CCCc2ccccc2)C1 (centres undefined)	none
S=C(NCCc1ccncc1)Nc1cccc2ccccc12	CHO-K1 Ca antag 27
CC(=O)Nc1ccccc1OCC(=O)c1cc(C)n(Cc2cccs2)c1C	CHRM1 antagonist 32
CCCCn1c(SCC(=O)NC2CC2)nc2ccccc2c1=O	none
Cc1ccc(S(=O)(=O)n2cnc3cc([N+](=O)[O-])ccc32)c(C)c1C	CHO-K1 Ca antag 25
COc1ccc(-n2cnnc2SCC(=O)NC2CCCc3ccccc32)cc1 (centres undefined)	none
CC1=C(C(=O)Nc2ccccc2)C(c2ccco2)C(C#N)=C(SCC(=O)Nc2cccc(C)c2C)N1 (centres undefined)	none
CCCC1CC(C)(C(=O)CSc2n[nH]c(-c3ccccc3)n2)OC1=O (centres undefined)	CHRM1 antagonist 30
COc1ccc(CCNc2oc(Cc3cccc4ccccc34)nc2C#N)cc1OC	none
